Test results reported in PubChem BioAssay AID902 (National Center for Advancing Translational Sciences (NCATS), 2007).
Hit rate of the full screen: of about 130,000 compounds, about 1,900 (1.5%) were called active. Not shown: some 5% with an inconclusive outcome. Many of the other results were omitted from the sample, so actives are more common in it than they were. Unmarked numbers belong to inactive results. Calls follow the shape of the dose curve; as a rule, active = well fitted cell-killing curve with a large enough effect; inconclusive = small, poorly fitted or top-dose-only effect; inactive = no such curve, though single readings can be large or run the other way.

assay: qHTS Screen for Compounds that Selectively Target Cancer Cells with p53 Mutations: Cytotoxicity of p53ts Cells at the Nonpermissive Temperature; details: H1299-p53A138V viability at 39C, ATP luminescence, 24 h; series mostly up to 46.1 µM; activity change, negative = cell killing: at the top concentration; also: nearly all actives have a fitted effect of over 55% in size
% is scaled to controls: 0 for no effect and ±100 for the full control effect; potency is read from the fitted curve at half-maximal effect.

Row | SMILES | activity change, negative = cell killing [%] | Potency
1 | CCC(C(=O)Nc1cccc(-c2nc3cccnc3s2)c1C)c1ccccc1 (centres undefined) | 18.6 | 
2 | COc1ccc(-c2nc(S(=O)(=O)c3ccccc3)c(N3CCCCC3)o2)cc1 | 12.8 | 
3 | CN(C)CCCn1c(-c2ccc(Cl)cc2)csc1=Nc1ccccc1 | -9.09 | 
4 | CCOc1ccc(NC(=O)c2ncoc2-c2ccco2)cc1 |  | 7.94 µM (active)
5 | O=C(CN1CCN(c2ccccn2)CC1)N1CCc2ccccc21 | 19.6 | 
6 | CCOc1ccc(Nc2c(S(=O)(=O)c3ccccc3)cnc3ccccc23)cc1 | -6.31 | 
7 | Cc1ccc(NC(=O)Cn2c(=O)n(-c3ccccc3)c(=O)c3c4c(sc32)CCCC4)cc1 |  | 12.6 µM (active)
8 | Cc1nn2c(=O)cc(COC(=O)c3ccccc3NC(=O)COc3ccccc3C)nc2s1 | -9.66 | 
9 | OCCN1CCN(CC/C=C2\c3ccccc3Sc3ccc(C(F)(F)F)cc32)CC1 |  | 15.8 µM (active)
10 | CCOC(=O)c1ccc(NC(=O)c2nc(SCc3ccc(F)cc3)ncc2Cl)cc1 | -9.35 | 
11 | CC1=C(c2ccc(Cl)cc2)S(=O)(=O)N=C1N1CCN(c2cc(C)ccc2C)CC1 | 0.663 | 
12 | CCc1ccc(CNC(=O)c2ccc(CS(=O)c3ccc(Br)cc3)o2)cc1 (centres undefined) | -14.8 | 
13 | CCOc1ccc(C(=O)Nc2ccncc2)cc1 | -23 | 
14 | CC(C)(C)c1ccc(C(=O)N2CCC(c3nc(-c4ccc(S(=O)(=O)N5CCCC5)cc4)no3)CC2)cc1 | -24.5 | 
15 | c1csc(-c2nc(-c3ccncc3)no2)c1 | -9.47 | 
16 | Cc1cccc(C(=O)NCCc2nc3ccccc3n2Cc2ccccc2Cl)c1 | -12.8 | 
17 | Cn1c(=O)c(C(=O)Nc2ncccn2)c(O)c2ccccc21 |  | 12.6 µM (active)
18 | CCOc1ccc(NC(=O)CN(Cc2ccccc2)S(=O)(=O)c2ccc(Cl)cc2)cc1 | -8.08 | 
19 | CN(c1nc2ccccc2n2c(-c3ccco3)nnc12)S(=O)(=O)c1ccccc1 | 1.85 | 
20 | CCN1C(=O)c2ccccc2S(=O)c2ccc(C(=O)NCc3ccc(F)cc3)cc21 (centres undefined) | 1.95 | 
21 | COc1ccc(CNC(=O)c2cc3c(-c4ccccc4F)nn(C)c3s2)c(OC)c1 | 14.9 | 
22 | CCOc1ccc(NC(=O)Cn2c(=O)n(CCCC(=O)NCc3ccc4c(c3)OCO4)c(=O)c3ccccc32)cc1 | 2.75 | 
23 | C=CCN(CC=C)C(=O)CN1C(=O)c2ccccc2C1=O | 3.05 | 
24 | C=CCn1c(C)cc(C(=O)CN2C(=O)c3ccccc3C2=O)c1C |  | 12.6 µM (active)
25 | Cc1sc(C2C(C#N)=C(N)N(c3cccc(Cl)c3)C3=C2C(=O)CCC3)cc1CN1CCOCC1 (centres undefined) | 7.17 | 
26 | O=C(c1ccc2c(c1)N(Cc1ccccc1)C(=O)c1ccccc1S2(=O)=O)N1CCCC1 | -14.6 | 
27 | O=C(NC1CC(=O)N(c2ccccc2)C1)c1ccco1 (centres undefined) | -7.23 | 
28 | COc1ccc(C(=O)Nc2nonc2-c2ccc(OC)c(OC)c2)cc1Cl | -26.9 | 
29 | COc1ccccc1C1C(C(=O)N2CCCCC2)=C(C)Nc2nc3ccccc3n21 (centres undefined) | -9.81 | 
